Each structure is given as a SMILES string. Results filed as inconclusive are left out. The source made the active and inactive calls. How the source made its calls: active means hit-call score of the fitted dose curve at least 0.9, where 1 is the maximum; inconclusive means response in the unintended direction; inactive means score below 0.9.

Steroid hormone receptor ERR1 (Homo sapiens), sequence (P11474 whole entry, looked up): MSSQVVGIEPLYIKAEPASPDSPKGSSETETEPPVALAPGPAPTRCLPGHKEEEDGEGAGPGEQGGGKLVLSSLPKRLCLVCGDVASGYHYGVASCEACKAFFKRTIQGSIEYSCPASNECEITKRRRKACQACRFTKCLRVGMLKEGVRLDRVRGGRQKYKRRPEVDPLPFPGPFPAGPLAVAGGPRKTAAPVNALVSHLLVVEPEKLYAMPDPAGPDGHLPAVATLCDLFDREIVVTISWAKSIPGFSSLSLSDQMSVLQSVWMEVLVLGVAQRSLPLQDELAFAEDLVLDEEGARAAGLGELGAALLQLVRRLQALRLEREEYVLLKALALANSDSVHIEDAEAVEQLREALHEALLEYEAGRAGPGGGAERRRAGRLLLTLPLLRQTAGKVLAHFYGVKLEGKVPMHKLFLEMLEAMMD

This experiment has as its target Steroid hormone receptor ERR1 (Homo sapiens) (UniProt P11474). Description: ATG_ERRa_TRANS: Attagene TRANS-FACTORIAL HepG2 Assay for human Estrogen-Related Receptor alpha (ERRa) (AID 2282971). Particulars: HepG2 Attagene TRANS reporter, ERRa transactivation. The protocol: ATG_TRANS is a cell-based, multiplexed-readout assay that uses HepG2, a human liver cell line, with measurements taken at 24 hours after chemical dosing in a 24-well plate.ATG_ERRa_TRANS is one of 30 assay component(s) measured or calculated from the ATG_TRANS assay. It is designed to make measurements of mRNA induction, a form of inducible reporter, as detected with fluorescence intensity signals by Reverse transcription polymerase chain reaction (RT-PCR) and Capillary electrophoresis technology.Data from the assay component ATG_ERRa_TRANS was analyzed into 1 assay endpoint. This assay endpoint, ATG_ERRa_TRANS, was analyzed in the positive analysis fitting direction relative to DMSO as the negative control and baseline of activity. Using a type of inducible reporter, measures of mRNA for gain-of-signal activity can be used to understand the reporter gene at the transcription factor-level as they relate to the gene ESRRA. Furthermore, this assay endpoint can be referred to as a primary readout, because this assay has produced multiple assay endpoints where this one serves a reporter gene function. To generalize the intended target to other relatable targets, this assay endpoint is annotated to the nuclear receptor intended target family, where the subfamily is steroidal.
Human liver HepG2 cells are transiently transfected with multiple reporter transcription units (MRTUs) in 6-well plates using FuGene 6 reagent (Roche; 3 ml FuGene/1 mg DNA). The MRTU constructs are regulated by a cis-regulating element (promoter). […] A major difference between the CIS and TRANS system is that in CIS activities of endogenous TFs are measured, whereas the TRANS assay evaluates changes in activities of exogenous, chimeric NR-Gal4 proteins. […] At the end of 24 hour incubation, total RNA was isolated using TriZol reagent (Invitrogen). The isolated RNA is then reverse-transcribed using oligo(dT) primer and Mo-MLV reverse transcriptase (Invitrogen) with DNAse I (Ambion) treatment for 30 min. The one-tenth of the produced cDNA was amplified by PCR using Taq DNA polymerase (Invitrogen) and two reporter sequence-specific primers. The PCR products were fluorescently labeled by primer extension with 6-arboxyfluorescein (6-FAM) 5'-labeled reporter sequence-specific primer (2 min at 95 C, 20 s at 68 C and 10 min at 72 C) and these products were digested with 5U of HpaI (New England Biolabs) for 2h at 37 C. The fragments were purified using Qiaquick PCR columns (Qiagen), analyzed on an ABI 3130xL genetic analyzer (Applied Biosystems) with peak positions identified by using a set of X-rhodamine (ROX)-labeled MapMarker1000 molecular weight standards (BioVentures). The raw capillary electrophoresis data was processed using Attagraph software (Attagene).
`O=[N+]([O-])/N=C1\NCCN1Cc1ccc(Cl)nc1`: the outcome was inactive.

For the molecule `CC[C@H](C)[C@H]1O[C@]2(C=C[C@@H]1C)C[C@@H]1C[C@@H](C/C=C(\C)[C@@H](O[C@H]3C[C@H](OC)[C@@H](O[C@H]4C[C@H](OC)[C@@H](O)[C@H](C)O4)[C@H](C)O3)[C@@H](C)/C=C/C=C3\CO[C@@H]4[C@H](O)C(C)=C[C@@H](C(=O)O1)[C@]34O)O2` (tested in a mixture with another compound), the call was inactive.

With `CCC(C)(NC(=O)c1cc(Cl)c(C)c(Cl)c1)C(=O)CCl` (configuration not stated), the call was inactive.

`CCOc1nc(NC)nc(NC(=O)NS(=O)(=O)c2ccccc2C(=O)OC)n1`: the outcome was inactive.

For `CNC(=O)Oc1ccccc1OC(C)C`, the call was inactive.

As to `CCC(C)(C)C(=O)OC1=C(c2ccc(Cl)cc2Cl)C(=O)OC12CCCCC2`, the outcome was inactive.

In the case of `OCCOc1ccccc1`, the outcome was inactive.

As to `O=S(=O)(O)C(F)(F)C(F)(F)C(F)(F)C(F)(F)C(F)(F)C(F)(F)C(F)(F)C(F)(F)F`, the call was inactive.

On to `CCOCN(C(=O)CCl)c1c(C)cccc1CC`, for which the call was inactive.

For the molecule `COc1cc(OC)nc(NC(=O)NS(=O)(=O)c2cc(NC=O)ccc2C(=O)N(C)C)n1`, the outcome was inactive.

Consider `CN1CSC(=S)N(C)C1`, for which the result was inactive.

As for `COC(=O)c1ccccc1CS(=O)(=O)NC(=O)Nc1nc(OC)cc(OC)n1`, the outcome was inactive.

Take `CCS(=O)(=O)c1cccnc1S(=O)(=O)NC(=O)Nc1nc(OC)cc(OC)n1`: the call was inactive.

In the case of `CCN(CC)C(=O)SCc1ccc(Cl)cc1`, the call was inactive.

Consider `CC1(c2ccc(Oc3ccccc3)cc2)OC(=O)N(Nc2ccccc2)C1=O` (configuration not stated), for which the molecule was called inactive.

For `CCCN(CCOc1c(Cl)cc(Cl)cc1Cl)C(=O)n1ccnc1`, the outcome was inactive.

As for `O=C(Nc1ccccc1)Nc1cnns1`, the call was inactive.

Consider `CC(C)OC(=O)Nc1cccc(Cl)c1`, for which the result was inactive.

As for `Oc1cc(Cl)ccc1Oc1ccc(Cl)cc1Cl`, the result was inactive.

For `CCc1ccc(C(=O)NN(C(=O)c2cc(C)cc(C)c2)C(C)(C)C)cc1`, the call was inactive.

Regarding `CC1(C)C(C=C(Cl)Cl)C1C(=O)OC(C#N)c1ccc(F)c(Oc2ccccc2)c1` (configuration not stated), the molecule was classed as inactive.

For `ClC1C(Cl)C(Cl)C(Cl)C(Cl)C1Cl` (configuration not stated), the outcome was inactive.

The values above are taken from PubChem BioAssay (EPA / NIEHS).
